A number with no mark means an inactive call. Records with an inconclusive call do not appear. Entries that show only a call come without a potency. The source made the active and inactive calls. Unless noted, the call rests on the fitted dose curve; in most records, active means well fitted curve in the direction sought with a large enough effect; inconclusive means small, poorly fitted or top-dose-only effect, or another doubt; inactive means no such curve, though single readings can be large; an effect the other way counts as inactive or inconclusive.
How the values were obtained:
[1] = biological target: Lysosomal acid glucosylceramidase (Homo sapiens) (UniProt P04062); test: Glucocerebrosidase-p2 (AID 348; in the data active means potency below about 10 µM; further: potency means the concentration at half of the fitted maximal effect); settings: purified GBA, blue fluorogenic substrate, 40 min
Chain of Lysosomal acid glucosylceramidase (Homo sapiens) (P04062 whole entry, looked up): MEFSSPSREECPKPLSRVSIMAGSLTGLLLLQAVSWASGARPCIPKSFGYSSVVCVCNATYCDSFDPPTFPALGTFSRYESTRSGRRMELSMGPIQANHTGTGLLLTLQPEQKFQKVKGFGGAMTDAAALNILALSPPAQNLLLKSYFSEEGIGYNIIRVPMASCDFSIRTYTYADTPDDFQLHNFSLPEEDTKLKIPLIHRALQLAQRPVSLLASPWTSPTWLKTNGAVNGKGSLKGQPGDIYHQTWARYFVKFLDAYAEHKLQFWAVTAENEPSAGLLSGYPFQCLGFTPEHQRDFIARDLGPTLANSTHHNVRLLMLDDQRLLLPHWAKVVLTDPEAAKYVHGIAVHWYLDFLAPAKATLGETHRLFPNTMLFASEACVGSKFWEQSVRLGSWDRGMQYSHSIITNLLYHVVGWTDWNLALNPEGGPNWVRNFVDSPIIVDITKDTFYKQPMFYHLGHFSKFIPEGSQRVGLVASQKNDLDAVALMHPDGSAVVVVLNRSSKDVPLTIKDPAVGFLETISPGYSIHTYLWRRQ
How it was run: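 Normal human glucocerebrosidase (0.2 nM) with blue fluorogenic substrate (80 uM final) in citrate/phosphate pH 5.9 with 10mM sodium taurocholate, 0.01% tween-20; 40 min RT, NaOH/glycine stop; fluorescence Ex 365/Em 440; AC50 from a titration from 0.6 nM upwards.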

[2] = AP1 Signaling Pathway (AID 357; active means well fitted curve in either direction with a large enough effect, not every such curve was filed as active;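 further: ME-180 reporter cells stimulated with EGF at its EC50 level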); settings: ME-180 AP-1-bla reporter, EGF-induced, beta-lactamase ratio, 5 h; at 7.69 µM (top of the series) unless noted
How it was run: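 A ratiometric CCF4 readout (405 nm excitation; 460 and 530 nm emission) quantified AP-1-driven beta-lactamase in ME-180 cells after 5 h with compound and EC50 EGF; AC50 values were derived for activators and inhibitors.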

[3] = biological target: Cytochrome P450 1A2 (Homo sapiens) (UniProt P05177); test: p450-cyp1a2 (AID 410; calls by dose curve; further: potency means the concentration at half of the fitted maximal effect); settings: recombinant CYP1A2, luciferin-ME demethylation, luminescence; series mostly up to 57 µM
Chain of Cytochrome P450 1A2 (Homo sapiens) (P05177 whole entry, looked up): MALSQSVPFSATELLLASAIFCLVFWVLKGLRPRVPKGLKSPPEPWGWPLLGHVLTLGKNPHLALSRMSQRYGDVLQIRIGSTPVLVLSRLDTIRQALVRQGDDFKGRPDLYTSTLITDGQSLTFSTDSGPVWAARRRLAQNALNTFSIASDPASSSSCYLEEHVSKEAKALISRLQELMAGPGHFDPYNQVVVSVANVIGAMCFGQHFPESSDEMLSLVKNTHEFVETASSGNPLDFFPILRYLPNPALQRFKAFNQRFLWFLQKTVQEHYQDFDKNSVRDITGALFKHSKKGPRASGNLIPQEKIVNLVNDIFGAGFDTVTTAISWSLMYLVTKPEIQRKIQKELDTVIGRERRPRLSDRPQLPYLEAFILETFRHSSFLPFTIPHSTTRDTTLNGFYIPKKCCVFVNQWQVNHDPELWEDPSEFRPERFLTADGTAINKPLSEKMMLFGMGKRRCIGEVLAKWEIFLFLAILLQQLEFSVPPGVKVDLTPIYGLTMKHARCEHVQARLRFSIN
How it was run: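 20nM CYP1A2, 100uM Luciferin-ME (=Km), 100mM KPO4; cpd 10 min RT; +NADPH regen, 60 min RT; stop/detect 20 min; luminescence. Normalized to furafylline 57 uM = full inhibition.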

[4] = NFAT Signaling Pathway (AID 444; active means well fitted curve in either direction with a large enough effect, not every such curve was filed as active;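 further: carbachol stimulus at about its EC50 of 1 µM final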); settings: Jurkat NFAT-bla M1, carbachol, beta-lactamase ratio, 5 h; at 7.69 µM (top of the series) unless noted
How it was run: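 Jurkat cells with NFAT-driven β-lactamase reporter and co-expressed M1 receptor, stimulated with carbachol (final 1 uM, ~EC50), compound titration, 5 h at 37 °C. CCF4 loaded 1 h at RT; 460/530 nm ratio gave %activity and AC50.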

[5] = Stat Signaling Pathway (AID 446; active means well fitted curve in either direction with a large enough effect, not every such curve was filed as active;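 further: ME-180 cervical cancer cells given 40 pM IL-6 alongside compound; SIE-controlled beta-lactamase reporter measured as 460/530 nm FRET emission ratio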); settings: ME-180 (cervical carcinoma) SIE beta-lactamase reporter, IL-6 stimulated, 5 h; at 7.69 µM (top of the series) unless noted
How it was run: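 Compound effects on IL-6-induced STAT reporter activity were measured in ME-180 cells. After overnight culture, cells were co-treated with 40 pM IL-6 for 5 hrs before beta-lactamase substrate loading at room temperature.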

[6] = biological target: Glucocorticoid receptor (Homo sapiens) (UniProt P04150); test: GR-GFP Redistribution (AID 450;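 active means compounds whose dose series gives a full or clear partial fitted curve of increased nuclear translocation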; further: potency means the concentration at half of the fitted maximal effect); settings: U2OS GR-GFP nuclear translocation, laser cytometry, 2 h
Chain of Glucocorticoid receptor (Homo sapiens) (P04150 whole entry, looked up, the tested form may be a part): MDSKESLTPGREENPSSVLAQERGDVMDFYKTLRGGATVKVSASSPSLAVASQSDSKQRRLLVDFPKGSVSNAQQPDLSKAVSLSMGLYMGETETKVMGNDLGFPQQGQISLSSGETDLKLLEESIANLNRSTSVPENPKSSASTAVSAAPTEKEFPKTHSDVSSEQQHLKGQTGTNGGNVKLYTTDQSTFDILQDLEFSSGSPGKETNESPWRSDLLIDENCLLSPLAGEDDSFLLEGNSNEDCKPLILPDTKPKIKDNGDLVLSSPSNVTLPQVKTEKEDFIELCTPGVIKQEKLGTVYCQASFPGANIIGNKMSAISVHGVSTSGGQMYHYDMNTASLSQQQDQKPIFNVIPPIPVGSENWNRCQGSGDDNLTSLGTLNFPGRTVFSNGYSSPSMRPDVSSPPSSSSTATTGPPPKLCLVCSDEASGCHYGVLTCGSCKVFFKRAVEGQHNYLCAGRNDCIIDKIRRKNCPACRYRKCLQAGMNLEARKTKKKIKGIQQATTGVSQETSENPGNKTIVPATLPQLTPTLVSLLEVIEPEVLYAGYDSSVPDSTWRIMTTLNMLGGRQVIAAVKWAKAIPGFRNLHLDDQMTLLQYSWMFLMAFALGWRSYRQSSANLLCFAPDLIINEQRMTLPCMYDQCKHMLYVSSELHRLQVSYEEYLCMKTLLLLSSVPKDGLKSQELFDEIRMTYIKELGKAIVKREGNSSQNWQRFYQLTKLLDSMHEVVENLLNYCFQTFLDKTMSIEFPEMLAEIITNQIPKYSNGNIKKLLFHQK

[7] = biological target: Glucocorticoid receptor (Homo sapiens) (UniProt P04150); test: GR-EFC Redistribution (AID 451; calls by dose curve; further: potency means the concentration at half of the fitted maximal effect); settings: CHO-K1 GR-EFC translocation, beta-gal luminescence, 2 h
How it was run: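 CHO-K1 cells expressing nuclear EA and GR-ED fragments of b-gal; compounds titrated up to 46 uM final, 2 h at 37 C. GR nuclear translocation read as complemented b-gal luminescence after 1 h RT detection.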

[8] = biological target: Mitogen-activated protein kinase 10 (Mus musculus) (UniProt Q61831); test: JNK3 AlphaScreen Assay (AID 530; active means well fitted curve in either direction with a large enough effect, not every such curve was filed as active;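 further: kinase came from lysate of stimulated human HepG2 cells; signal reports phosphorylation of biotinylated GST-cJun 1-79 at Ser73 with 10 µM ATP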); settings: JNK3 lysate, c-Jun phosphorylation; series mostly up to 57.1 µM
How it was run: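 HepG2 lysate (IL-1b/TNFa pre-activated) + biotin-GST-cJun 1-79 + anti-pSer73 cJun; cpd titration, 15 min RT; ATP 10 uM start; Tris pH 7.6, MgCl2, DTT, vanadate; beads in EDTA buffer; AlphaScreen.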

[9] = biological target: 3',5'-cyclic-AMP phosphodiesterase 4B (Homo sapiens) (UniProt Q07343); test: qHTS Assay for Inhibitors of PDE-IV (AID 607; active means well fitted activation curve with a large enough effect in the main read-out, with a control signal flat, not every such curve was filed as active); settings: HEK293 ACTOne CNG channel cells, membrane potential fluorescence; series mostly up to 22.9 µM
Chain of 3',5'-cyclic-AMP phosphodiesterase 4B (Homo sapiens) (Q07343 whole entry, looked up): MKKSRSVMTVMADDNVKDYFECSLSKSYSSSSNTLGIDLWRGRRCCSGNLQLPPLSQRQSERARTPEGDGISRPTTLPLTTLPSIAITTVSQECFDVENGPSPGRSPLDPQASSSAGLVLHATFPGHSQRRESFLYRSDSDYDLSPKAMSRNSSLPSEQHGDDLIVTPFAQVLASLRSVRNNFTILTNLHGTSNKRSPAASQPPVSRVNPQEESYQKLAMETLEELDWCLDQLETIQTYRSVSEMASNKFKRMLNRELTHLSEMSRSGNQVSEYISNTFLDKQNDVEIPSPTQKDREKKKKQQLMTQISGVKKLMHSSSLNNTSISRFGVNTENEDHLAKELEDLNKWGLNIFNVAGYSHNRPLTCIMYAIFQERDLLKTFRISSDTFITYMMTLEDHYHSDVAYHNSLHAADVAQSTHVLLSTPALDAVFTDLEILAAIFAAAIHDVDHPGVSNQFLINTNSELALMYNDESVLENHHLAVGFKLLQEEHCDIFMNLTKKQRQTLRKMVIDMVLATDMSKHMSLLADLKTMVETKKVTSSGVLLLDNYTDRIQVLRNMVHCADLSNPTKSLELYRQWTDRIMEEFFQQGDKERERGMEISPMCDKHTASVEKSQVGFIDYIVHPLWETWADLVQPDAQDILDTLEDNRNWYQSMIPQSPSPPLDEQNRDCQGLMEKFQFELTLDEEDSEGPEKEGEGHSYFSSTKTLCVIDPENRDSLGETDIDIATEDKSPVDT
How it was run: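 ACTOne HEK293 cells carry a modified cAMP-gated CNG channel and express endogenous PDE4; plated 1000 cells/well, compounds up to 22.9 uM final. Membrane-potential dye fluorescence (ex 535/em 590) was read; parental cells received 10 uM forskolin + 100 uM RO 20-1724.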

[10] = biological target: Cytochrome P450 3A4 (Homo sapiens) (UniProt P08684); test: qHTS Assay for Activators of Cytochrome P450 3A4 (AID 885); settings: recombinant CYP3A4, Luciferin-PPXE luminescence, 60 min; series mostly up to 57.1 µM; further: nearly all actives have a fitted effect of over 65% in size
Chain of Cytochrome P450 3A4 (Homo sapiens) (P08684 whole entry, looked up): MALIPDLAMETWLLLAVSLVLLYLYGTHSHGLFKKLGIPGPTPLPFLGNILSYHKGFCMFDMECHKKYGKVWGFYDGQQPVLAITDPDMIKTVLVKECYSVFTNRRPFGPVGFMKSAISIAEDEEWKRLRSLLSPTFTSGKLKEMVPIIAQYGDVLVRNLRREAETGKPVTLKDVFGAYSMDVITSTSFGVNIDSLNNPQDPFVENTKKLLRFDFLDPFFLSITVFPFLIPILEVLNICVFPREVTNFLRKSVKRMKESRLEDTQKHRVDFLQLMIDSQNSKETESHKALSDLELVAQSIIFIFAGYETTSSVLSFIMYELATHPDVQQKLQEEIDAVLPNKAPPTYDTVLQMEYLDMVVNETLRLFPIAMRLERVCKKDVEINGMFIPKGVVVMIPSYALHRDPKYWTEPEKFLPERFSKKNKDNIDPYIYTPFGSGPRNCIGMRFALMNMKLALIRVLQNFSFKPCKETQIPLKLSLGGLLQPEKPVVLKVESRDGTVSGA
How it was run: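 CYP3A4 activity: Luciferin-PPXE O-dealkylation, 25uM substrate, 200mM KPO4, RT throughout. Read-out is luciferase luminescence; higher values reflect activation.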

[11] = biological target: Dual specificity protein kinase CLK4 (Homo sapiens) (UniProt Q9HAZ1); test: qHTS Assay for Inhibitors of CDC-like Kinase 4 (Kinase-Glo Assay) (AID 1770); settings: recombinant Clk4, Kinase-Glo ATP depletion luminescence; series mostly up to 66.7 µM; further: nearly all actives have a fitted effect of over 65% in size
Chain of Dual specificity protein kinase CLK4 (Homo sapiens) (Q9HAZ1 whole entry, looked up): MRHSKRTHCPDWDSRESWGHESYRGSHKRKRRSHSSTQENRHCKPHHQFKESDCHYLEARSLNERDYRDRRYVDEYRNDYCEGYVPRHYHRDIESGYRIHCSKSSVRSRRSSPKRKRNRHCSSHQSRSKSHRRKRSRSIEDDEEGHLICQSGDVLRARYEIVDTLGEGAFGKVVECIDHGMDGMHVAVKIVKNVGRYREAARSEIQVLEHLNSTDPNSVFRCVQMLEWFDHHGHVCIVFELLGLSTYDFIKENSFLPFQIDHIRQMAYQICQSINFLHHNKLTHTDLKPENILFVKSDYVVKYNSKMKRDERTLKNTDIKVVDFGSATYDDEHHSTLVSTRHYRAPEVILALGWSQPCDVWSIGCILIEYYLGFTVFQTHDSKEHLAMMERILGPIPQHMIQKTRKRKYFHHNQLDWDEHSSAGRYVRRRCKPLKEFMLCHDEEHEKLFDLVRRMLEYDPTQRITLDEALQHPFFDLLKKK
How it was run: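 Readout: Kinase-Glo luminescence from ATP left after a 4.5 h room-temperature reaction of 25 nM Clk4 with 100 uM RS peptide and 1 uM ATP (final). Buffer: 25 mM Tris pH 7.5, 10 mM MgCl2.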

[12] = biological target: Dual specificity protein kinase CLK4 (Homo sapiens) (UniProt Q9HAZ1); test: qHTS Assay for Inhibitors of CDC-like Kinase 4 (ADP-Glo Assay) (AID 1771); settings: recombinant CLK4, ADP-Glo luminescence; series mostly up to 80 µM; further: nearly all actives have a fitted effect of over 70% in size
How it was run: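 25 nM Clk4, 100 uM RS peptide, 1 uM ATP (final); 2 mM MgCl2, 0.5 mM EGTA, 2.5 mM DTT, 0.01% Triton X-100; 1 hr RT. ADP-Glo readout: ATP depletion 45 min, conversion/luciferase 30 min, luminescence.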

[13] = biological target: Dual specificity protein kinase CLK4 (Homo sapiens) (UniProt Q9HAZ1); test: qHTS Assay for Inhibitors of CDC-like Kinase 4 (ADP-FP Assay) (AID 1795); settings: Transcreener ADP fluorescence polarization; series mostly up to 50 µM;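 further: recombinant human CLK4 phosphorylating RS repeat peptide at 1 µM ATP; nearly all actives have a fitted effect of over 60% in size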
How it was run: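 FP readout: Orange Transcreener ADP2 tracer (4 nM) plus ADP antibody, read after 30 min at room temperature. Kinase step: 6.25 nM Clk4, 100 uM RS peptide, 1 uM ATP, pH 7.5, 1 h.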

[14] = biological target: Ubiquitin carboxyl-terminal hydrolase 1 (Homo sapiens) (UniProt O94782); test: Inhibitors of USP1/UAF1: Pilot qHTS (AID 504865); settings: purified USP1/UAF1, Ub-rhodamine cleavage fluorescence; series mostly up to 54.9 µM;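 further: rhodamine fluorescence freed from ubiquitin-rhodamine substrate followed over time; top concentration of the series differs between compounds; nearly all actives have a fitted effect of over 35% in size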
Chain of Ubiquitin carboxyl-terminal hydrolase 1 (Homo sapiens) (O94782 whole entry, looked up): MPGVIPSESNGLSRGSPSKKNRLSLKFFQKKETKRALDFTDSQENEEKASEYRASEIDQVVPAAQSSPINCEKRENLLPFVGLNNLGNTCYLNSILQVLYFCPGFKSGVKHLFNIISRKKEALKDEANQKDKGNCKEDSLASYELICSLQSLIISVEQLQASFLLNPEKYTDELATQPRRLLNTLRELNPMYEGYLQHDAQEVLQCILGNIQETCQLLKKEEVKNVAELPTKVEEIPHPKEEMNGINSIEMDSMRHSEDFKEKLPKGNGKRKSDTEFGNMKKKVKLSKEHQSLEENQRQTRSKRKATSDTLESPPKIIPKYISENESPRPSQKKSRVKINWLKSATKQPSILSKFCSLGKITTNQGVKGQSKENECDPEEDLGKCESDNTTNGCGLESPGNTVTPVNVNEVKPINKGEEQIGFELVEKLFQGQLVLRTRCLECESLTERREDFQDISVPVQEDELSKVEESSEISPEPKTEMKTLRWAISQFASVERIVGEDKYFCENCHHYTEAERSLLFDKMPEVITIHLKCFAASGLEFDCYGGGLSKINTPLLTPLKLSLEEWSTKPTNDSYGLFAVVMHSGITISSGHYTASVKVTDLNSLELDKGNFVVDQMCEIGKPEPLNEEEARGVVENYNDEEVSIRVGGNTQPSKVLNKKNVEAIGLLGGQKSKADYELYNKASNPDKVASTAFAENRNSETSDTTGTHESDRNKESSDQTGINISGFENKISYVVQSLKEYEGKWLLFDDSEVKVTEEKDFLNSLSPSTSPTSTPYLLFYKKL
How it was run: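 1nM USP1/UAF1 + cpd, 15 min RT; start w/ Ub-Rho 150nM final; kinetic FL 480/540 nm, 6 reads q60 s. Buffer 50mM HEPES pH 7.8, 0.5mM EDTA, 1mM TCEP, 0.01% Tween-20, 0.1 mg/ml BSA.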

[15] = Primary qHTS for small molecule stabilizers of the endoplasmic reticulum resident proteome: Secreted ER Calcium Modulated Protein (SERCaMP) assay (AID 1508630); settings: SH-SY5Y GLuc-SERCaMP (Gaussia luciferase released on ER calcium loss) secretion, thapsigargin, luminescence; series mostly up to 38.4 µM
How it was run: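 The SH-SY5Y reporter protocol was run at 3 concentrations up to 38.3 uM (primary) or 11 concentrations (follow-up): 16 h compound, 100 nM thapsigargin for 4 h, then extracellular luciferase luminescence.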

[16] = biological target: Cytochrome P450 2C9 (Homo sapiens) (UniProt P11712); test: qHTS Assay for Inhibitors and Substrates of Cytochrome P450 2C9 (AID 883); settings: recombinant CYP2C9, luciferin-H luminescence, 60 min; series mostly up to 57.1 µM; further: potency means the concentration at half of the fitted maximal effect; nearly all actives have a fitted effect of over 60% in size
Chain of Cytochrome P450 2C9 (Homo sapiens) (P11712 whole entry, looked up): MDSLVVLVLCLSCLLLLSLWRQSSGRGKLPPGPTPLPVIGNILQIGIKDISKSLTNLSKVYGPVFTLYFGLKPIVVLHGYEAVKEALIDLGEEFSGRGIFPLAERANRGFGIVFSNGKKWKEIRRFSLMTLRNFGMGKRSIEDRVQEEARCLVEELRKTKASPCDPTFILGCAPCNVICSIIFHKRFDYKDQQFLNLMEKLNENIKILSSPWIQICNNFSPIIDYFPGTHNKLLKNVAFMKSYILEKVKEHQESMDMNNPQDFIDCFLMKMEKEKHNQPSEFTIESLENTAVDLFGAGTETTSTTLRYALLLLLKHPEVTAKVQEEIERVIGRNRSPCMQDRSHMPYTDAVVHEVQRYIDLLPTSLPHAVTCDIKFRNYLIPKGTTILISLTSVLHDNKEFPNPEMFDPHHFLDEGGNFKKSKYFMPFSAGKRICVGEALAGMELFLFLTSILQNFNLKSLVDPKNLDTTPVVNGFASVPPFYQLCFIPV
How it was run: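 10nM CYP2C9 + 100uM Luciferin-H (=KM), 25mM KPO4; cpd 10 min 37C; NADPH regen, 60 min 37C; stop/detect with P450 Glo-Buffer 20 min; luminescence. Norm. to 57uM sulphaphenazole as full inhibition.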

Compound	Potency [1]	activity change, negative = inhibition [2]	Potency [3]	activity change, negative = inhibition [4]	activity, negative = inhibition [5]	Potency [6]	Potency [7]	Potency [8]	Potency [9]	Potency [10]	Potency [11]	Potency [12]	Potency [13]	Potency [14]	outcome [15]	Potency [16]
COc1ccc(-c2nc3cnc(OC)nc3n(C)c2=O)cc1	> 11.4 µM	8.21%	2.51 µM (active)	-0.516%	15.6%	> 9.22 µM	> 46 µM	inactive	inactive	inactive	inactive	inactive	inactive	inactive	inactive	–
COCCn1c(=O)cnc2cnc(Oc3cccc(Cl)c3)nc21	> 11.4 µM	1.86%	3.16 µM (active)	2.09%	-13.2%	> 9.22 µM	> 46 µM	inactive	inactive	inactive	inactive	inactive	inactive	inactive	inactive	–
CNc1ccnc(-c2ccccc2C)n1	> 11.4 µM	0.123%	5.01 µM (active)	13%	6.43%	> 46 µM	> 46 µM	inactive	inactive	inactive	inactive	inactive	inactive	inactive	inactive	–
Cc1noc(C)c1-c1nccc(N(C)C)n1	> 11.4 µM	2.07%	0.631 µM (active)	-4.83%	15.8%	> 46 µM	> 46 µM	inactive	inactive	inactive	inactive	inactive	inactive	inactive	inactive	–
N#CCCn1c(=O)c(-c2cc(F)cc(F)c2)nc2cnc(N3CCOCC3)nc21	> 11.4 µM	2.2%	3.16 µM (active)	20.1%	12.6%	> 9.22 µM	> 46 µM	inactive	inactive	inactive	inactive	inactive	inactive	inactive	inactive	–
O=c1c(-c2cccc(Cl)c2)nc2cncnc2n1Cc1ccccc1	> 11.4 µM	-3.36%	1 µM (active)	-0.741%	-3.65%	> 9.22 µM	> 46 µM	inactive	–	–	inactive	inactive	inactive	inactive	inactive	1.26 µM (active)
